Common to all, as to details: concentration: 1 μM, replicates: in singlicate; n = 1
Experiment [1] deals with CDC2L2.
In experiment [2] the test system is T1, CDC2L5.
T1 construct: gene CDK13

For experiment [3], the system named is T2, CDK11.
T2 construct: gene CDK19

Experiment [4] deals with CDK2.
Experiment [5] has as its system CDK3.
In experiment [6] the test system is CDK4-cyclinD1.
For experiment [7], the system named is CDK4-cyclinD3.
Experiment [8] has as its system CDK4.
Experiment [9] concerns CDK5.
The subject of experiment [10] is CDK7.

Structures are written as SMILES.

The source of these data is publication PMC5540273 (PLoS ONE, 2017).
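Also: KINOMEscan kinase panel screen.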

With `O=C(Nc1ccccc1F)NC1CCN(c2ccnc(Nc3ccc(F)cc3)n2)CC1` [GSK1379800], the “%Inh” value in experiment [1] came to 34%; in [2], 0%; in experiment [3], 9%; in [4], 0%; in [5], 0%; in experiment [6], 2%. In addition, the “%Inh” value in experiment [7] is given as 0%; in [8], 28%; in experiment [9], 0%; in experiment [10], 0%.

Take `Cc1ccc(C)c(NC(=O)NC2CCN(c3ccnc(Nc4ccc(F)cc4)n3)C2)c1` (centres unmarked) [GSK1379720]: the “%Inh” value in [1] is given as 0%; in experiment [2], 0%; in experiment [3] it was 57%; in experiment [4], 0%; in [5], 10%; in [6] it was 37%. Further, the “%Inh” value was found to be 0% in experiment [7], 35% in experiment [8], 0% in experiment [9] and 0% in [10].

As to `CCCCc1nn2ncccc2c1-c1ccnc(Nc2ccc(N3CCN(C)CC3)cc2)n1` [GW684941], the “%Inh” value in [1] is given as 7%; in experiment [2], 0%; in experiment [3], 19%; in [4] it was 0%; in [5] it was 9%; in experiment [6], 63%. Further, the “%Inh” value was 53% in [7], 46% in experiment [8], 0% in experiment [9] and 34% in [10].

Regarding `O=C(Nc1n[nH]c2nc(-c3ccc(O)cc3)ccc12)C1CC1` [SB-710363], the “%Inh” value in [1] was determined as 0%; in experiment [2], 69%; in [3], 0%; in experiment [4], 75%; in experiment [5] it was 84%; in [6], 83%. Also, the “%Inh” value in experiment [7] worked out at 78%; in [8], 0%; in [9], 0%; in [10], 41%.

`O=c1[nH]cc(-c2ccc(N3CCOCC3)cc2)c2sc(-c3cn[nH]c3)cc12` [GSK2276055]: the “%Inh” value is 12% in experiment [1]; 0% in [2]; 0% in experiment [3]; 0% in [4]; 6% in [5]; 0% in experiment [6]. The “%Inh” value is on record as 21% in experiment [7], 0% in experiment [8], 0% in experiment [9] and 2% in experiment [10].

Take `COc1cccc(-c2ccc3c(NC(=O)C4CC4)n[nH]c3n2)c1` [SB-710903]: the “%Inh” value in experiment [1] worked out at 1%; in experiment [2], 0%; in [3], 0%; in experiment [4], 33%; in experiment [5], 41%; in [6] it was 61%. The “%Inh” value in experiment [7] is reported as 15%; in [8], 52%; in experiment [9] it was 0%; in experiment [10] it was 0%.

Turning to `Nc1ncc(-c2ccc3nccc(-c4ccncc4)c3c2)cc1S(=O)(=O)N1CCOCC1` [GSK1627798], the “%Inh” value was found to be 0% in experiment [1]; 0% in experiment [2]; 40% in experiment [3]; 1% in [4]; 6% in experiment [5]; 0% in experiment [6]. Also, the “%Inh” value turned out to be 47% in experiment [7], 0% in experiment [8], 0% in [9] and 72% in experiment [10].

In the case of `CN(C)S(=O)(=O)c1cc(-c2ccc3nccc(-c4cccc(S(N)(=O)=O)c4)c3c2)cnc1N` [GSK1669921], the “%Inh” value in experiment [1] was 3%; in [2], 0%; in [3], 54%; in [4], 0%; in [5], 9%; in [6], 0%. Moreover, the “%Inh” value in experiment [7] was 0%; in [8], 0%; in [9], 0%; in experiment [10] it was 58%.

For the compound `Cl.Cl.NCC(C(=O)Nc1cc(Br)c(-c2ccnc3[nH]ccc23)s1)c1ccccc1` (centres unmarked) [GSK1269851], the “%Inh” value in experiment [1] was 4%; in experiment [2], 0%; in [3], 17%; in experiment [4], 0%; in experiment [5] it was 5%; in experiment [6], 0%. For the same compound, the “%Inh” value is recorded as 2% in experiment [7], 15% in [8], 0% in experiment [9] and 24% in [10].

Turning to `COc1cc(Nc2nccc(-c3c(-c4cccc(NC(=O)c5c(F)cccc5F)c4)nn4ccccc34)n2)cc(OC)c1OC` [GSK323521], the “%Inh” value came to 14% in [1]; 0% in experiment [2]; 96.9% in experiment [3]; 20% in [4]; 21% in experiment [5]; 0% in [6]. The “%Inh” value in experiment [7] is recorded as 0%; in [8], 7%; in experiment [9] it was 28%; in experiment [10], 0%.

Regarding `CN1CCN(Cc2cccc(-c3ccc4c(Nc5ccc(Oc6ccccc6)cc5)ccnc4c3)c2)CC1` [GW578342], the “%Inh” value in [1] stood at 16%; in experiment [2], 0%; in experiment [3] it was 0%; in experiment [4], 0%; in experiment [5] it was 2%; in experiment [6], 0%. The “%Inh” value is reported as 0% in experiment [7], 34% in experiment [8], 0% in experiment [9] and 5% in experiment [10].

`NCCCC(NC(=O)c1cc(Br)c(-c2ccnc3[nH]ccc23)s1)c1ccccc1.O=C(O)C(F)(F)F.O=C(O)C(F)(F)F` (centres unmarked) [GSK1287544]: the “%Inh” value in [1] is given as 0%; in experiment [2] it was 0%; in [3] it was 45%; in experiment [4], 0%; in [5], 10%; in [6], 0%. Moreover, the “%Inh” value is reported as 2% in [7], 5% in experiment [8], 6% in [9] and 4% in experiment [10].

With `c1ccc(-c2n[nH]cc2Nc2ccnc3ccccc23)nc1` [GW694077], the “%Inh” value in experiment [1] is on record as 6%; in experiment [2] it was 0%; in [3], 6%; in [4], 0%; in [5], 7%; in experiment [6], 58%. The “%Inh” value was found to be 46% in experiment [7], 37% in [8], 0% in [9] and 47% in experiment [10].

Consider `CN(c1ccc(NC(=O)Nc2cc(C(F)(F)F)ccc2F)cc1)c1ccnc(Nc2ccc(S(N)(=O)=O)cc2)n1` [GW809893], for which the “%Inh” value worked out at 94% in experiment [1]; 83% in experiment [2]; 98.8% in [3]; 99.7% in [4]; 99% in [5]; 14% in experiment [6]. Besides, the “%Inh” value is 5% in experiment [7], 0% in experiment [8], 97.1% in [9] and 95.3% in [10].
